Source: PubChem
Rows were chosen to be rich in hits. Some 13% of all compounds tested hit in one or more screens of this group.
Shiga toxin inh – blocks Shiga toxin action in Vero cells; Vero cells, Shiga toxin protein synthesis inhibition reporter; inhibition, % at 38.7 µM; 9.2% of 290,000 active; AID 2315; in the data active = inhibition mostly above about 28%, no sharp cut-off; inactive = mostly below about 43%; also: 0% is about no effect
LASV entry inh – inhibitors of Lassa virus binding or cell entry. Lassa virus pseudotype entry inhibition, cell reporter. Potency, µM (doses to about 37.9 µM), for the others: at the top dose activity change, negative = inhibition, usual class: inhibitors. 1.2% of 300,000 active. AID 540256; calls by dose curve; tested in HEK293 cells; also: potency is read from the fitted curve at half-maximal effect; % is scaled to controls: 0 for no effect and ±100 for the full control effect; nearly all actives have a fitted effect of over 50% in size
CHX counter – counter-screen hit for Shiga toxin inhibitors, cycloheximide. AID 2314. cell reporter, cycloheximide protein synthesis inhibition counterscreen. max response, %. 12% of 300,000 active; in the data active = max response mostly above about 13%, no sharp cut-off; inactive = mostly below about 14%; also: read at 38.3 µM for the half of the compounds with a filed dose; 0% is about no effect
MARV entry inh – inhibitors of Marburg virus binding or cell entry; 1.8% of 300,000 active; AID 540276; Marburg virus pseudotyped entry inhibition, cell reporter; Potency, µM (titrated, usually from 37.8 µM), without a hit: top-dose activity change, negative = inhibition, most hits filed as inhibitors; calls by dose curve; tested in HEK293 cells; also: potency is read from the fitted curve at half-maximal effect; % is scaled to controls: 0 for no effect and ±100 for the full control effect
HCV inhibitor – HCV inhibition. 3.4% of 340,000 active. Potency, µM (highest dose often 41.8 µM), for inactives: at the top dose activity change, negative = inhibition, hits mostly inhibitors. Huh7.5.1 HCVcc-Cre infection, luciferase reporter, 44 h; active = well fitted inhibition curve with a large enough effect; inconclusive = small, poorly fitted or top-dose-only effect, or another doubt; inactive = no such curve, though single readings can be large or run the other way; also: potency is read from the fitted curve at half-maximal effect; % is scaled to controls: 0 for no effect and ±100 for the full control effect
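A cell-based infection assay in which seeded cells (1,000 per well) receive test compound after 4 h, are inoculated with HCVcc-Cre at approximately 0.5 moi, and are incubated 44 h before luminescence detection.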
FMDV antiviral – foot and mouth disease virus antiviral activity; FMDV antiviral cell-based qHTS; Potency, µM (doses to about 57.9 µM), inactives show at the highest dose activity change, negative = inhibition, usual class: inhibitors; 1.2% of 410,000 active; AID 1159524; calls by dose curve; tested in HEK293T cells; also: read-out not given here; potency is read from the fitted curve at half-maximal effect; % is scaled to controls: 0 for no effect and ±100 for the full control effect; nearly all actives have a fitted effect of over 45% in size
* = called active by the depositor; u = inconclusive; x = not tested or not shown; + = active, no number; [ ] = remark or other dose.

SMILES | Shiga toxin inh | LASV entry inh | CHX counter | MARV entry inh | HCV inhibitor | FMDV antiviral
O=C(Nc1ccc(N2CCOCC2)cc1)c1cccc(S(=O)(=O)N2CCCCCC2)c1 | 28.7 | x | 3.9 | x | u | -14.9%
CC(=O)Nc1cccc(C(=O)NNC(=O)c2ccccc2-n2cccc2)c1 | x | x | x | x | 14.5% | -2.8%
COc1ccc(-c2csc3ncnc(N4CCN(c5ccccc5OC)CC4)c23)cc1 | -10.5 | u | 0.8 | u | 11.2µM* | u
CCN(CC(O)CON=C1c2ccccc2-c2ccccc21)S(=O)(=O)c1ccc(Cl)cc1 (configuration not stated) | -13.3 | 0.6% | -0.2 | u | 10µM* | -28.0%
O=C(CSc1nc(-c2ccccc2)ns1)NCC1CCCO1 (configuration not stated) | 64.6* | u | 45.5* | 7.0%[46.1 µM] | 4.1% | 15.7%
CC(=O)c1cnc2c(-c3ccccc3)c(-c3ccccc3)nn2c1C | -5.5 | x | -2.1 | x | -4.9% | 3.7%
COc1cc(CN2CCC(C(=O)N3CCN(c4ccccc4F)CC3)CC2)ccc1O | -11.4 | -28.5% | -3.9 | u | 22.4µM* | -20.5%
O=S(=O)(Nc1cccc(-c2ccc3nncn3n2)c1)c1ccc(Cl)s1 | -3.3 | 9.0%[46.1 µM] | -1.0 | u | -13.2% | 24.3%
Cc1ccc2cn[nH]c2c1NC(=S)NC(=O)c1ccccc1 | -13.2 | -4.4% | -2.3 | 10.2% | 4.7% | -21.8%
CCOc1ccc(-c2cc(C(=O)NCCCN3CCOCC3)c3ccccc3n2)cc1 | 40.3 | x | 22.7* | x | u | 11.0%
O=C(NNC(=O)c1ccccc1O)c1ccco1 | 96.9* | 26.2%[46.1 µM] | 26.7* | u | -2.1% | 18.2%
CCC(C)c1ccc(NC(=O)c2[nH]c(C)c(C(C)=O)c2C)cc1 (configuration not stated) | 71.3* | -16.8%[46.1 µM] | 23.0* | u | u | 16.9%
NC1=NC2OC(CO)C(O)C2O1 (configuration not stated) | x | x | x | x | x | -16.9%
COc1ccccc1CCN=C(N)NS(=O)(=O)c1ccc(F)cc1 | -6.3 | u | 0.3 | -23.7% | u | -21.3%
S=c1nccc(-c2cccs2)[nH]1 | -5.0 | 20.2% | 2.1 | u | 5.8% | 7.0%
COc1ccc(-c2noc(CSc3nnc(Cc4ccccc4)n3-c3ccc(Cl)cc3)n2)cc1 | -6.6 | 4.11µM* | -1.0 | u | 14.1µM* | -20.3%
CCN(CC)c1ccc(CNc2ccc3c(c2)ncn3C(C)(C)C)cc1 | -3.0 | 11.6%[46.1 µM] | 7.5 | u | -27.7% | 26.4%
Fc1ccc(CSc2ccc(-c3ccc4c(c3)OCO4)nn2)cc1 | 6.1 | 5.3% | 10.9* | -9.6% | 3.4% | 14.4%
CCCCN(C=O)c1c(CC)nc2ccc(C(=O)N3CCN(C(=O)c4ccco4)CC3)cn12 | x | x | x | x | x | -1.2%
CSc1ccc(/C=N/Nc2cccc(C(=O)O)c2)cc1 | + | 0.891µM* | 91.8* | u | 31.9% | 2.24µM*
COc1cc(C2NCc3ccccc3-n3cccc32)ccc1O (configuration not stated) | -4.5 | 1.0% | -1.4 | u | 5.3% | -0.6%
COc1ccc(/C=C/C(=O)N(C)C2CCCCC2)cc1Br | 78.0* | u | 26.2* | u | -4.8% | 27.7%
COc1ccc(C(=O)Nc2ccc3ccccc3c2)cc1OC | 67.9* | u | 43.0* | 1.9% | u | 59.3%
CC(C)(C)OC(=O)N/N=C\c1ccc([N+](=O)[O-])s1 | 81.4* | 22.4%[46.1 µM] | 57.7* | 13.9%[46.1 µM] | -32.9% | 1.5%
CN(C)CCCNC(=O)c1ccc(-c2nc(-c3ccc(Cl)cc3)cs2)cc1 | -18.5 | u | -10.1 | u | 10µM* | 37.1%
SMILES | Shiga toxin inh | LASV entry inh | CHX counter | MARV entry inh | HCV inhibitor | FMDV antiviral
Cc1ccc(CN(C(=O)COc2ccccc2[N+](=O)[O-])c2ccccn2)o1 | x | -17.7%[46.1 µM] | x | u | x | 21.8%
CC(c1cccs1)N(C)Cc1nc(CCc2ccccc2)no1 (configuration not stated) | 37.0* | -21.0% | 16.7 | 9.0% | 9.6% | 5.4%
c1csc(-c2ccn[nH]2)c1 | 71.5 | x | 13.1* | x | 24.3% | 21.0%
COc1cccc(-c2nnn(CC(=O)N3CCC(C)CC3)n2)c1 | 14.2 | x | 9.9 | x | -6.3% | 49.9%
CCOc1ccccc1NC(=O)Cn1nnc2sc(-c3ccccc3)cc2c1=O | x | 20.2%[46.1 µM] | x | -8.0%[46.1 µM] | x | -7.6%
COc1cccc(CC(=O)OCC(=O)NC2CCCC2)c1 | x | 4.8% | x | -16.7% | 9.6% | 0.0%
O=C(CNC(=O)c1ccc(Br)cc1)N/N=C/c1ccc[nH]1 | 6.4 | u | -2.2 | u | 2.51µM* | -21.2%
COc1cc(/C=N/N=C(/N)c2nonc2N)cc(Br)c1OCc1cccc(C)c1 | 22.8 | -2.4% | 21.0* | u | u | u
N#CC1=C(N)Oc2c(ccc3ccccc23)C1c1cccs1 (configuration not stated) | 47.7* | u | 23.2* | u | u | -16.3%
O=C(NCc1ccccn1)C1(C(F)(F)F)C/C(=C\Cc2ccccc2)CCCO1 (configuration not stated) | 2.5 | x | 16.8 | x | x | x
CC1CCC(NC(=O)C2(C)Cc3ccccc3C(=O)N2Cc2ccccc2Cl)CC1 (configuration not stated) | x | x | x | -8.0%[46.1 µM] | x | -15.3%
COc1cc(NC(=O)COC(=O)CNC(=O)c2ccc(C)cc2)c(C)cc1[N+](=O)[O-] | -16.1 | x | 1.6 | x | u | 1.8%
COC(=O)c1ccc(CN2C(=O)NC3(CCC(C)CC3)C2=O)o1 (configuration not stated) | -6.0 | 1.1% | -3.9 | 6.7% | 7.4% | 0.0%
COC[C@H]1CCCN1c1ccc2c(c1)O[C@@H](COCc1ccccc1)CN([C@H](C)c1ccccc1)S2(=O)=O | x | x | x | x | x | -2.8%
CC(=O)Nc1cc(-c2ccccc2N(C)C)cn2c(-c3ccccc3)cnc12 | x | x | x | x | x | -8.7%
COC(=O)/C=C/COc1ccccc1[N+](=O)[O-] | 106.8* | -16.0% | 43.0* | -13.2% | -5.4% | 63.6%
COc1ccc(NC(=O)c2cc(-c3ccccc3)on2)cc1 | x | x | 19.4* | x | 3.6% | 43.9%
COc1ccccc1NC(=O)Cn1c(=O)n(Cc2nc(C)no2)c(=O)c2cc3c(cc21)OCO3 | x | 2.1%[46.1 µM] | x | x | x | -12.0%
O=C(CSc1ccccc1)Nc1ccc(N2CCOCC2)c(F)c1 | 119.8* | x | 57.3* | x | 6.6% | 71.6%
O=C(c1ccc(S(=O)(=O)c2ccccc2)cc1)N1CCc2ccccc2C1 | -4.1 | -15.4% | -4.2 | u | -17.9% | 0.0%
CN(C)c1nc(NCc2ccccc2)nc(N/N=C/c2cccc(Br)c2)n1 | 6.4 | 10.9% | 5.9 | u | u | u
COC(=O)c1nn(-c2cccc(Cl)c2)cc(OC)c1=O | -3.8 | x | -4.9 | x | 9.9% | -19.1%
O=C(NCc1ccccc1)C1COc2ccccc2O1 (configuration not stated) | 59.2* | 14.6% | 19.5* | 5.9% | 15.0% | 45.9%
COC(=O)c1c(C)[nH]c(C(=O)/C=C/c2ccccc2F)c1C | 62.2* | u | 28.8* | u | 8.5% | 20.5%
CCCc1cc(C(=O)N2CCN(S(=O)(=O)c3ccc(OC)c(OC)c3)CC2)cs1 | 37.5 | 51.0%[14.3 µM] | 14.4 | -18.7% | -1.8% | -24.5%
